# Experimental data: the supplement of paper PMC8728848
# Many of the other results were omitted from the sample, so the strongest signals are more common in it than they were.
# B1: Glycodelin A (Homo sapiens), P09466 (protein)
# chain: MLCLLLTLGVALVCGVPAMDIPQTKQDLELPKLAGTWHSMAMATNNISLMATLKAPLRVHITSLLPTPEDNLEIVLHRWENNSCVEKKVLGEKTENPKKFKINYTVANEATLLDTDYDNFLFLCLQDTTTPIQSMMCQYLARVLVEDDEIMQGFIRAFRPLPRHLWYLLDLKQMEEPCRF
# B2: NKp30 (Homo sapiens), O14931 (protein)
# chain: LWVSQPPEIRTLEGSSAFLPCSFNASQGRLAIGSVTWFRDEVVPGKEVRNGTPEFRGRLAPLASSRFLHDHQAELHIRDVRGHDASIYVCRVEVLGLGVGTGNGTRLVVEKEHPQLG
# Columns and labels:
# Test in all cases: glycan array binding signal (z-score within array); higher = stronger binding
# Conditions in all cases: glycan notation: IUPAC condensed, linker removed
# Fuc(a1-2)Gal(b1-3)GalNAc = molecular target: Fuc(a1-2)Gal(b1-3)GalNAc
# In short: (§1)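 The binding signal is a Z-score computed within each array and averaged over linkers. Arrays of the same protein sequence at different concentrations or buffers were also averaged together. Data originate from 3228 arrays in the Consortium for Functional Glycomics database, kept only where the protein sequence was available.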
# [1] = molecular target: Fuc(a1-2)Gal(b1-3)GalNAc(b1-3)Gal
# In short: as §1
# [2] = molecular target: Fuc(a1-2)Gal(b1-3)GalNAc(b1-3)Gal(a1-4)Gal(b1-4)Glc
# In short: as §1
# Fuc(a1-2)Gal(b1-3)GlcNAc = molecular target: Fuc(a1-2)Gal(b1-3)GlcNAc
# In short: as §1
# [3] = molecular target: Fuc(a1-2)[GalNAc(a1-3)]Gal(b1-4)[Fuc(a1-3)]GlcNAc
# In short: as §1
# Gal(a1-3)Gal(b1-3)GlcNAc = molecular target: Gal(a1-3)Gal(b1-3)GlcNAc
# In short: as §1
# [4] = molecular target: Gal(b1-3)GalNAc(b1-3)Gal(a1-4)Gal(b1-4)Glc
# In short: as §1
# [5] = molecular target: Gal(b1-3)[Fuc(a1-4)]GlcNAc
# In short: as §1
# [6] = molecular target: Gal(b1-3)[Fuc(a1-4)]GlcNAc(b1-3)Gal(b1-4)GlcNAc
# In short: as §1
# [7] = molecular target: Gal(b1-4)GlcNAc(b1-3)GalNAc
# In short: as §1
# [8] = molecular target: Gal3S(b1-3)[Fuc(a1-4)]GlcNAc
# In short: as §1
# GalNAc(a1-3)Gal = molecular target: GalNAc(a1-3)Gal
# In short: as §1
# [9] = molecular target: GlcNAc(b1-3)[GlcNAc(b1-6)]GalNAc
# In short: as §1
# GlcNAc(b1-4)GlcNAc = molecular target: GlcNAc(b1-4)GlcNAc
# In short: as §1
# [10] = molecular target: GlcNAc(b1-6)Gal(b1-4)GlcNAc
# In short: as §1
# [11] = molecular target: Man(a1-2)Man(a1-2)Man(a1-6)[Man(a1-3)]Man
# In short: as §1
# [12] = molecular target: Man(a1-2)Man(a1-3)[Man(a1-2)Man(a1-6)]Man
# In short: as §1
# [13] = molecular target: Man(a1-2)Man(a1-6)[Man(a1-3)]Man(a1-6)[Man(a1-2)Man(a1-2)Man(a1-3)]Man
# In short: as §1
# [14] = molecular target: Neu5Ac(a2-3)Gal(b1-3)GalNAc(b1-4)[Neu5Ac(a2-3)]Gal(b1-4)Glc
# In short: as §1
# [15] = molecular target: Neu5Ac(a2-3)Gal(b1-4)GlcNAc(b1-3)Gal(b1-3)GlcNAc
# In short: as §1
# [16] = molecular target: Neu5Ac(a2-3)Gal6S(b1-4)[Fuc(a1-3)]GlcNAc
# In short: as §1
# [17] = molecular target: Neu5Ac(a2-6)Gal(b1-4)GlcNAc(b1-2)Man(a1-3)[GlcNAc(b1-2)Man(b1-4)GlcNAc(b1-2)Man(a1-6)]Man(b1-4)GlcNAc(b1-4)GlcNAc
# In short: as §1
# Neu5Ac(a2-6)GalNAc = molecular target: Neu5Ac(a2-6)GalNAc
# In short: as §1
# [18] = molecular target: Neu5Ac(a2-8)Neu5Ac(a2-8)Neu5Ac(a2-8)Neu5Ac(a2-3)[GalNAc(b1-4)]Gal(b1-4)Glc
# In short: as §1
# Neu5Ac(b2-6)GalNAc = molecular target: Neu5Ac(b2-6)GalNAc
# In short: as §1
# [19] = molecular target: Fuc(a1-2)Gal6S(b1-4)Glc6S
# In short: as §1
# [20] = molecular target: Fuc(a1-3)[Gal3S(b1-4)]Glc
# In short: as §1
# [21] = molecular target: Fuc(a1-3)[Gal3S(b1-4)]Glc6S
# In short: as §1
# [22] = molecular target: Fuc(a1-3)[Gal3S(b1-4)]GlcNAc6S
# In short: as §1
# Gal(b1-3)Gal = molecular target: Gal(b1-3)Gal
# In short: as §1
# Gal(b1-3)GalNAc = molecular target: Gal(b1-3)GalNAc
# In short: as §1
# [23] = molecular target: Gal(b1-3)GalNAc(b1-3)Gal(b1-4)Glc
# In short: as §1
# Gal3S(b1-4)Glc6S = molecular target: Gal3S(b1-4)Glc6S
# In short: as §1
# Gal3S(b1-4)GlcNAc6S = molecular target: Gal3S(b1-4)GlcNAc6S
# In short: as §1
# Gal3S6S(b1-4)GlcNAc6S = molecular target: Gal3S6S(b1-4)GlcNAc6S
# In short: as §1
# Gal4S6S(b1-4)GlcNAc = molecular target: Gal4S6S(b1-4)GlcNAc
# In short: as §1
# Gal6S(b1-4)Glc6S = molecular target: Gal6S(b1-4)Glc6S
# In short: as §1
# Glc(a1-4)Glc = molecular target: Glc(a1-4)Glc
# In short: as §1
# Glc(a1-6)Glc(a1-6)Glc = molecular target: Glc(a1-6)Glc(a1-6)Glc
# In short: as §1
# [24] = molecular target: GlcNAc(a1-6)Gal(b1-4)GlcNAc
# In short: as §1
# [25] = molecular target: Neu5Ac(a2-3)Gal(b1-3)[Neu5Ac(a2-3)Gal(b1-4)]GlcNAc
# In short: as §1
# [26] = molecular target: Neu5Ac(a2-3)Gal(b1-3)[Neu5Ac(a2-6)]GalNAc
# In short: as §1
# [27] = molecular target: Neu5Ac(a2-3)[GalNAc(b1-4)]Gal(b1-4)GlcNAc
# In short: as §1
# [28] = molecular target: Neu5Ac(a2-6)Gal(b1-4)GlcNAc(b1-3)Gal(b1-4)[Fuc(a1-3)]GlcNAc(b1-3)Gal(b1-4)[Fuc(a1-3)]GlcNAc
# In short: as §1
# [29] = molecular target: Neu5Ac(a2-8)Neu5Ac(a2-3)[GalNAc(b1-4)]Gal(b1-4)Glc
# In short: as §1
binder,measurement,setting,value
B1,glycan array binding signal (z-score),Fuc(a1-2)Gal(b1-3)GalNAc,-0.421
same,glycan array binding signal (z-score),[1],-0.414
same,glycan array binding signal (z-score),[2],-0.485
same,glycan array binding signal (z-score),Fuc(a1-2)Gal(b1-3)GlcNAc,-0.318
same,glycan array binding signal (z-score),[3],-0.439
same,glycan array binding signal (z-score),Gal(a1-3)Gal(b1-3)GlcNAc,4.32
same,glycan array binding signal (z-score),[4],-0.473
same,glycan array binding signal (z-score),[5],0.183
same,glycan array binding signal (z-score),[6],1.52
same,glycan array binding signal (z-score),[7],-0.373
same,glycan array binding signal (z-score),[8],3.69
same,glycan array binding signal (z-score),GalNAc(a1-3)Gal,-0.099
same,glycan array binding signal (z-score),[9],-0.397
same,glycan array binding signal (z-score),GlcNAc(b1-4)GlcNAc,-0.002
same,glycan array binding signal (z-score),[10],-0.5
same,glycan array binding signal (z-score),[11],-0.508
same,glycan array binding signal (z-score),[12],-0.43
same,glycan array binding signal (z-score),[13],-0.427
same,glycan array binding signal (z-score),[14],-0.406
same,glycan array binding signal (z-score),[15],-0.449
same,glycan array binding signal (z-score),[16],-0.448
same,glycan array binding signal (z-score),[17],2.02
same,glycan array binding signal (z-score),Neu5Ac(a2-6)GalNAc,4.31
same,glycan array binding signal (z-score),[18],4.64
same,glycan array binding signal (z-score),Neu5Ac(b2-6)GalNAc,3.68
B2,glycan array binding signal (z-score),Fuc(a1-2)Gal(b1-3)GalNAc,-0.862
same,glycan array binding signal (z-score),[19],2.23
same,glycan array binding signal (z-score),[20],0.441
same,glycan array binding signal (z-score),[21],0.61
same,glycan array binding signal (z-score),[22],0.561
same,glycan array binding signal (z-score),Gal(b1-3)Gal,-0.378
same,glycan array binding signal (z-score),Gal(b1-3)GalNAc,-0.24
same,glycan array binding signal (z-score),[23],-0.43
same,glycan array binding signal (z-score),Gal3S(b1-4)Glc6S,2.3
same,glycan array binding signal (z-score),Gal3S(b1-4)GlcNAc6S,2.56
same,glycan array binding signal (z-score),Gal3S6S(b1-4)GlcNAc6S,2.38
same,glycan array binding signal (z-score),Gal4S6S(b1-4)GlcNAc,2.56
same,glycan array binding signal (z-score),Gal6S(b1-4)Glc6S,2.44
same,glycan array binding signal (z-score),Glc(a1-4)Glc,-0.398
same,glycan array binding signal (z-score),Glc(a1-6)Glc(a1-6)Glc,-0.195
same,glycan array binding signal (z-score),[24],-0.667
same,glycan array binding signal (z-score),[25],0.776
same,glycan array binding signal (z-score),[26],-0.06
same,glycan array binding signal (z-score),[27],-0.354
same,glycan array binding signal (z-score),[28],-0.472
same,glycan array binding signal (z-score),[29],-0.18
